# Data: the antibiotic and cytotoxicity screens of Wong et al. (2023)
# Hit rate of the full screen: of about 39,000 compounds, about 1,500 (3.8%) were called active. This is one part of a sample in which actives are shown more often than they occur.
# Tested on: HSkMC (human skeletal muscle cells)
# Assay: cytotoxicity call (relative viability < 0.9)
# Conditions: 10 µM
row,Compound,cytotoxicity call
1,COC(=O)[C@@]12CC[C@@H](C)[C@@H](C)[C@@H]1C1=CC[C@H]3[C@@]4(C)CC[C@@H](OC(C)=O)C(C)(C)[C@@H]4CC[C@@]3(C)[C@@]1(C)CC2,inactive
2,CCc1nc2ccc(C(=O)N3CCN(S(=O)(=O)CC)CC3)cn2c1N(C)C(=O)c1cccc(OC)c1,inactive
3,CN1CCN(C(=O)C[C@@H]2CC[C@H]3[C@@H](COC[C@@H](O)CN3C(=O)C3CCCC3)O2)CC1,inactive
4,C[C@@H]1CCCCO[C@H](CN(C)C(=O)CCC(F)(F)F)[C@H](C)CN([C@@H](C)CO)C(=O)c2cc(NS(=O)(=O)c3ccc(Cl)cc3)ccc2O1,inactive
5,COc1ccc(C#Cc2cnc3c(c2)C(=O)N([C@@H](C)CO)C[C@H](C)[C@H](CN(C)CC2CCOCC2)O3)cc1,inactive
6,COc1ccc(NC(=O)N(C)C[C@H]2OCCCC[C@H](C)Oc3ccc(NC(=O)c4ccccc4)cc3C(=O)N([C@H](C)CO)C[C@H]2C)cc1,inactive
7,COC1=C(OC)C(=O)C(CC=C(C)CCC=C(C)CCC=C(C)CCC=C(C)CCC=C(C)CCC=C(C)CCC=C(C)CCC=C(C)CCC=C(C)CCC=C(C)C)=C(C)C1=O,inactive
8,CCCNC(=O)Nc1ccc2c(c1)OC[C@@H](C)N(C(=O)C1CCOCC1)C[C@@H](C)[C@@H](OC)CN(C)C2=O,inactive
9,C[n+]1cc2c3c(ccc2c2ccc4cc5c(cc4c21)OCO5)OCO3.[Cl-],active
10,CC(=O)O[C@H]1CC(C)(C)C[C@H]2[C@]13CO[C@@]21CC[C@@H]2[C@@]4(C)CC[C@H](O[C@@H]5O[C@H](C(=O)O)[C@@H](O)[C@H](O[C@@H]6O[C@H](CO)[C@H](O)[C@H](O)[C@H]6O[C@@H]6O[C@@H](C)[C@H](O)[C@@H](O)[C@H]6O)[C@H]5O[C@@H]5O[C@H](CO)[C@@H](O)[C@H](O)[C@H]5O)C(C)(C)[C@@H]4CC[C@@]2(C)[C@]1(C)C[C@H]3O,inactive
11,COc1ccc(NC(=O)Nc2ccc3c(c2)C(=O)N([C@H](C)CO)C[C@H](C)[C@H](CN(C)S(=O)(=O)c2ccccc2)OCCCC[C@H](C)O3)cc1,inactive
12,CO[C@@H]1CN(C)C(=O)c2cc(NS(=O)(=O)CC(F)(F)F)ccc2OC[C@@H](C)N(Cc2cccnc2)C[C@@H]1C,inactive
13,CCC(=O)N[C@@H]1CC[C@H](CC(=O)OC)O[C@@H]1CO,inactive
14,C[C@@H]1CN([C@H](C)CO)S(=O)(=O)c2ccc(C3=CCCC3)cc2O[C@H]1CN(C)S(=O)(=O)c1ccc(F)cc1,inactive
15,COC(=O)CSc1nc(=O)c(C)n[nH]1,inactive
16,Cc1noc(C)c1NC(=O)Nc1ccc2c(c1)C(=O)N([C@H](C)CO)C[C@H](C)[C@@H](CN(C)C(=O)Nc1cccc3ccccc13)OCCCC[C@H](C)O2,inactive
17,CN1CCN(C(=O)C[C@@H]2CC[C@@H]3[C@H](COc4ccc(NC(=O)c5cscn5)cc4C(=O)N3C)O2)CC1,inactive
18,C[C@@H]1CN([C@@H](C)CO)C(=O)c2cccc(NC(=O)Nc3ccc4c(c3)OCO4)c2O[C@H]1CN(C)S(C)(=O)=O,inactive
19,O=C1c2ccccc2C(=O)c2c1ccc(O)c2O,inactive
20,O=c1[nH][nH]c(=S)n1C1CC1,inactive

row,Compound,cytotoxicity call
1,COCC(=O)N1CC[C@]2(CC1)CN(Cc1cccc(c1)OC)[C@H](CO)c1c2c2ccc(cc2n1C)OC,inactive
2,COc1ccc(CN(C)C[C@H]2OCCCC[C@@H](C)Oc3ccc(NC(=O)Nc4ccc(C(F)(F)F)cc4)cc3C(=O)N([C@H](C)CO)C[C@H]2C)cc1,active
3,CCCC[C@@H](C)/C=C(C)/C=C(\C)C(=O)NC1=C[C@@](O)(/C=C/C=C/C=C/C(=O)NC2C(=O)CCC2=O)[C@@H]2O[C@@H]2C1=O,active
4,CCOC(=O)C1CCN(S(=O)(=O)c2c(C)n(C)c(=O)n(C)c2=O)CC1,inactive
5,C[C@@H]1CO[C@]2(O[C@H]3C[C@H]4[C@H]5C[C@H](O[C@H]6O[C@@H](C)[C@@H](O)[C@@H](O[C@@H]7O[C@@H](C)[C@H](O)[C@@H](O)[C@H]7O)[C@@H]6O)[C@H]6C[C@@H](O)CC[C@]6(C)[C@@H]5CC[C@]4(C)[C@H]3[C@@H]2C)[C@@H](O)C1,inactive
6,C[C@H]1CN([C@@H](C)CO)C(=O)c2cc(NC(=O)Nc3ccc(C(F)(F)F)cc3)ccc2O[C@@H]1CN(C)Cc1ccncc1,inactive
7,C[C@H]1CN([C@@H](C)CO)C(=O)c2cc(NC(=O)Nc3cccc4ccccc34)ccc2O[C@@H]1CN(C)C(=O)Nc1cccc2ccccc12,inactive
8,C[C@H](CO)N1C[C@H](C)[C@@H](CN(C)C(=O)NC2CCCCC2)OCCCC[C@H](C)Oc2ccc(NC(=O)C3CCCCC3)cc2C1=O,inactive
9,CN(C)CC(=O)N[C@H]1CC[C@H](CCNC(=O)C2CC2)O[C@H]1CO,inactive
10,C[C@@H]1CN([C@@H](C)CO)C(=O)c2cc(NC(=O)Nc3ccccc3)ccc2O[C@@H]1CN(C)C(=O)Nc1ccc(C(F)(F)F)cc1,inactive
11,C[C@H](CO)N1C[C@H](C)[C@@H](CN(C)Cc2ccc(C(F)(F)F)cc2)OCCCC[C@H](C)Oc2ccc(NS(=O)(=O)c3ccc(F)cc3)cc2C1=O,inactive
12,CN1C(=O)c2cc(NC(=O)C3CCOCC3)ccc2OC[C@@H]2O[C@H](CC(=O)NCc3ccccc3F)CC[C@H]21,inactive
13,C[C@H](NC(=O)C[C@H]1CC[C@H](NC(=O)CN2CCOCC2)[C@@H](CO)O1)c1ccccc1,inactive
14,C[C@@H]1CN([C@@H](C)CO)C(=O)c2cccc(NS(=O)(=O)c3ccc(F)cc3)c2O[C@H]1CN(C)S(=O)(=O)c1cccs1,inactive
15,C[C@@H]1CCCCO[C@@H](CN(C)C(=O)CCC(F)(F)F)[C@H](C)CN([C@H](C)CO)C(=O)c2cc(NC(=O)c3ccccc3)ccc2O1,inactive
16,C[C@H]1CCCCO[C@@H](CN(C)C(=O)NC2CCCCC2)[C@@H](C)CN([C@@H](C)CO)C(=O)c2cc(NC(=O)Nc3ccc(F)cc3)ccc2O1,inactive
17,C[C@@H]1CN([C@H](C)CO)C(=O)c2cc(NC(=O)Nc3cccc4ccccc34)ccc2O[C@@H]1CN(C)Cc1ccc(-c2ccccc2)cc1,inactive
18,C[C@H](CO)N1C[C@H](C)[C@@H](CN(C)S(=O)(=O)c2ccc(Cl)cc2)Oc2c(NS(C)(=O)=O)cccc2C1=O,inactive
19,CO[C@H]1/C=C\C=C(/C)C(=O)NC2=CC(=O)C(NCCN(C)C)=C(C[C@@H](C)C[C@H](OC)[C@H](O)[C@@H](C)/C=C(\C)[C@@H]1OC(N)=O)C2=O,active
20,COC(=O)C1=CO[C@@H](O[C@@H]2O[C@H](CO)[C@@H](O)[C@H](O)[C@H]2O)[C@@H]2[C@@H](CO)C=C[C@H]12,inactive

row,Compound,cytotoxicity call
1,Cc1nnnn1CC(=O)Nc1ccc(F)cc1,inactive
2,COc1ccc(C#Cc2cnc3c(c2)C(=O)N([C@@H](C)CO)C[C@@H](C)[C@H](CN(C)C(=O)CN(C)C)O3)cc1,inactive
3,COc1ccc(S(=O)(=O)N(C)C[C@@H]2Oc3cc(C4=CCCC4)ccc3S(=O)(=O)N([C@H](C)CO)C[C@@H]2C)cc1,inactive
4,C1CCC(C(CC2CCCCN2)C2CCCCC2)CC1.O=C(O)C=CC(=O)O (centres undefined),active
5,CO[C@H]1C[C@H](O[C@@H]2/C(C)=C/C[C@@H]3C[C@@H](C[C@]4(CC[C@H](C)[C@@H](C5CCCCC5)O4)O3)OC(=O)[C@@H]3C=C(C)/C(=N/O)[C@H]4OC/C(=C\C=C\[C@@H]2C)[C@]43O)O[C@@H](C)[C@@H]1O,active
6,CC(C)NC(=O)N(C)C[C@H]1OCCCC[C@H](C)Oc2ccc(NC(=O)Nc3ccc(C(F)(F)F)cc3)cc2C(=O)N([C@H](C)CO)C[C@@H]1C,inactive
7,O=C(C[C@@H]1CC=CCC[C@@H](Cc2ccc(F)cc2)C(=O)OC[C@H](Cc2c[nH]c3ccccc23)NC1=O)N[C@@H](CO)Cc1ccccc1,inactive
8,C[C@@H]1CCCCO[C@H](CN(C)S(=O)(=O)c2cn(C)cn2)[C@@H](C)CN([C@@H](C)CO)C(=O)c2cc(NC(=O)Nc3ccc(C(F)(F)F)cc3)ccc2O1,inactive
9,CC(C)(C)NCC(O)COc1ccccc1C1CCCC1.O=S(=O)(O)O (centres undefined),inactive
10,CC1OC(OC2C(O)CC(OC3C(O)CC(OC4CCC5(C)C(CCC6C5CC(O)C5(C)C(C7=CC(=O)OC7)CCC65O)C4)OC3C)OC2C)CC(O)C1O (centres undefined),active
11,O=C(/C=C/c1ccc(CNc2ccc([C@H]3O[C@@H](CSc4ccncc4)C[C@H](c4ccccc4)O3)cc2)cc1)NO,active
12,NCC[C@@H]1CC[C@@H](NC(=O)C2CCCCC2)[C@@H](CO)O1,inactive
13,O=C(C[C@H]1C[C@H]2c3cc(NC(=O)c4ccc5c(c4)OCO5)ccc3O[C@H]2[C@H](CO)O1)NCc1ccc(Oc2ccccc2)cc1,active
14,C[C@@H]1CN([C@H](C)CO)C(=O)c2cc(C#Cc3ccccn3)cnc2O[C@@H]1CN(C)C(=O)CCN1CCCCC1,inactive
15,C[C@@H]1CN([C@@H](C)CO)C(=O)c2cc(NC(=O)Nc3ccc(C(F)(F)F)cc3)ccc2O[C@@H](C)CCCCO[C@H]1CN(C)Cc1ccc2c(c1)OCO2,active
16,C[C@H](CO)N1C[C@H](C)[C@H](CN(C)S(C)(=O)=O)Oc2ccc(NC(=O)CCN3CCOCC3)cc2C1=O,inactive
17,Cc1ccc(S(=O)(=O)N(C)C[C@H]2OCCCC[C@@H](C)Oc3ccc(NC(=O)Nc4ccc(F)cc4)cc3C(=O)N([C@@H](C)CO)C[C@H]2C)cc1,inactive
18,C[C@@H]1CN([C@@H](C)CO)C(=O)c2cc(NC(=O)Nc3ccc(C(F)(F)F)cc3)ccc2O[C@@H]1CN(C)C(=O)Nc1ccc2c(c1)OCO2,active
19,Cc1noc(C)c1NC(=O)N(C)C[C@H]1OCCCC[C@@H](C)Oc2ccc(NS(=O)(=O)c3cccs3)cc2C(=O)N([C@H](C)CO)C[C@@H]1C,inactive
